# Reference: the supplement of paper PMC8728848
# Only a selection was taken, and the strongest signals are over-represented in it overall.
# B1: Tachylectin-2 (Tachypleus tridentatus), TAL2_TACTR (protein)
# chain: VGGESMLRGVYQDKFYQGTYPQNKNDNWLARATLIGKGGWSNFKFLFLSPGGELYGVLNDKIYKGTPPTHDNDNWMGRAKKIGNGGWNQFQFLFFDPNGYLYAVSKDKLYKASPPQSDTDNWIARATEIGSGGWSGFKFLFFHPNGYLYAVHGQQFYKALPPVSNQDNWLARATKIGQGGWDTFKFLFFSSVGTLFGVQGGKFYEDYPPSYAHDNWLARAKLIGNGGWDDFRFLFF
# B2: Mincle (Homo sapiens), Q9ULY5 (protein)
# chain: MNSSKSSETQCTERGCFSSQMFLWTVAGIPILFLSACFITRCVVTFRIFQTCDEKKFQLPENFTELSCYNYGSGSVKNCCPLNWEYFQSSCYFFSTDTISWALSLKNCSAMGAHLVVINSQEEQEFLSYKKPKMREFFIGLSDQVVEGQWQWVDGTPLTKSLSFWDVGEPNNIATLEDCATMRDSSNPRQNWNDVTCFLNYFRICEMVGINPLNKGKSL
# B3: RegIIIalpha (Mus musculus), O09037 (protein)
# chain: MLPHLVLNSISWMLLSCLLFVFQVQGEDFQKEVPSPRTSCPMGYKAYRSHCYALVMTPKSWFQADLVCQKRPSGHLVSILSGGEASFVSSLVNGRVDNYQDIWIGLHDPTMGQQPNGGGWEWSNSDVLNYLNWDGDPSSTVNRGHCGSLTASSGFLKWGDYYCDGTLPFVCKFKQ
# Columns and labels:
# Test in all cases: glycan array binding signal (z-score within array); higher = stronger binding
# Conditions in all cases: glycan notation: IUPAC condensed, linker removed
# [1] = target: Neu5Ac(a2-3)Gal(b1-4)GlcNAc6S
# Method in brief: (§1)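 Glycan array data were curated from 3228 arrays in the Consortium for Functional Glycomics database and kept only where the protein sequence was available. Glycan names were converted to IUPAC-condensed notation, and columns mapping to the same glycan were averaged. The binding signal is a within-array Z-score, averaged across arrays of the same protein sequence at different concentrations or buffers and across linkers. Negative Z-scores can be read as non-binding.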
# [2] = target: Neu5Ac(a2-6)Gal(b1-4)GlcNAc
# Method in brief: as §1
# [3] = target: Neu5Ac(a2-6)Gal(b1-4)GlcNAc(b1-2)Man(a1-3)[Man(a1-6)]Man(b1-4)GlcNAc(b1-4)GlcNAc
# Method in brief: as §1
# [4] = target: Neu5Ac(a2-6)Gal(b1-4)GlcNAc(b1-3)Gal(b1-4)GlcNAc
# Method in brief: as §1
# [5] = target: Neu5Gc(a2-3)Gal(b1-3)[Fuc(a1-4)]GlcNAc
# Method in brief: as §1
# Fuc(a1-2)Gal(b1-4)GlcNAc = target: Fuc(a1-2)Gal(b1-4)GlcNAc
# Method in brief: as §1
# [6] = target: Fuc(a1-2)Gal(b1-4)GlcNAc(b1-3)Gal(b1-4)GlcNAc(b1-3)Gal(b1-4)GlcNAc
# Method in brief: as §1
# [7] = target: Fuc(a1-2)Gal(b1-4)[Fuc(a1-3)]GlcNAc
# Method in brief: as §1
# Fuc(a1-2)Gal6S(b1-4)Glc = target: Fuc(a1-2)Gal6S(b1-4)Glc
# Method in brief: as §1
# [8] = target: Fuc(a1-2)Gal6S(b1-4)GlcNAc
# Method in brief: as §1
# [9] = target: Fuc(a1-2)[Gal(a1-3)]Gal(b1-4)GlcNAc
# Method in brief: as §1
# [10] = target: Fuc(a1-2)[GalNAc(a1-3)]Gal(b1-3)GlcNAc(b1-2)Man(a1-3)[Fuc(a1-2)[GalNAc(a1-3)]Gal(b1-3)GlcNAc(b1-2)Man(a1-6)]Man(b1-4)GlcNAc(b1-4)GlcNAc
# Method in brief: as §1
# [11] = target: Fuc(a1-2)[GalNAc(a1-3)]Gal(b1-4)GlcNAc
# Method in brief: as §1
# [12] = target: Fuc(a1-3)[Gal(b1-4)]GlcNAc(b1-2)Man(a1-6)[Gal(b1-4)GlcNAc(b1-2)Man(a1-3)]Man(b1-4)GlcNAc(b1-4)GlcNAc
# Method in brief: as §1
# [13] = target: Gal(a1-3)Gal(b1-3)GlcNAc(b1-2)Man(a1-3)[Gal(a1-3)Gal(b1-3)GlcNAc(b1-2)Man(a1-6)]Man(b1-4)GlcNAc(b1-4)GlcNAc
# Method in brief: as §1
# [14] = target: Gal(a1-4)Gal(b1-3)GlcNAc(b1-2)Man(a1-3)[Gal(a1-4)Gal(b1-3)GlcNAc(b1-2)Man(a1-6)]Man(b1-4)GlcNAc(b1-4)GlcNAc
# Method in brief: as §1
# [15] = target: Gal(a1-4)Gal(b1-4)GlcNAc(b1-2)Man(a1-3)[Gal(a1-4)Gal(b1-4)GlcNAc(b1-2)Man(a1-6)]Man(b1-4)GlcNAc(b1-4)GlcNAc
# Method in brief: as §1
# Gal(b1-3)Gal = target: Gal(b1-3)Gal
# Method in brief: as §1
# Gal(b1-3)Gal(b1-4)GlcNAc = target: Gal(b1-3)Gal(b1-4)GlcNAc
# Method in brief: as §1
# [16] = target: Gal(b1-3)GalNAc(a1-3)[Fuc(a1-2)]Gal(b1-4)GlcNAc
# Method in brief: as §1
# [17] = target: Gal(b1-3)GlcNAc(b1-3)Gal(b1-4)GlcNAc(b1-6)[Gal(b1-3)GlcNAc(b1-3)]Gal(b1-4)Glc
# Method in brief: as §1
# [18] = target: Gal(b1-4)GlcNAc(a1-6)Gal(b1-4)GlcNAc
# Method in brief: as §1
# [19] = target: Gal(b1-4)GlcNAc(b1-2)Man(a1-3)[GlcNAc(b1-2)Man(a1-6)]Man(b1-4)GlcNAc(b1-4)GlcNAc
# Method in brief: as §1
# [20] = target: Gal3S(b1-4)[Fuc(a1-3)]Glc
# Method in brief: as §1
# [21] = target: GlcNAc(a1-4)Gal(b1-4)GlcNAc(b1-3)Gal(b1-4)Glc
# Method in brief: as §1
# [22] = target: GlcNAc(b1-2)[GlcNAc(b1-4)]Man(a1-3)[GlcNAc(b1-2)Man(a1-6)]Man(b1-4)GlcNAc(b1-4)GlcNAc
# Method in brief: as §1
# [23] = target: GlcNAc(b1-3)Gal(b1-4)GlcNAc
# Method in brief: as §1
# [24] = target: GlcNAc(b1-3)[GlcNAc(b1-4)][GlcNAc(b1-6)]GlcNAc
# Method in brief: as §1
# [25] = target: Man(a1-2)Man(a1-3)[Man(a1-2)Man(a1-6)]Man
# Method in brief: as §1
# [26] = target: Man(a1-2)Man(a1-3)[Man(a1-2)Man(a1-6)]Man(a1-6)[Man(a1-2)Man(a1-2)Man(a1-3)]Man
# Method in brief: as §1
# [27] = target: Neu5Ac(a2-3)Gal(b1-3)GlcNAc(b1-2)Man(a1-3)[Neu5Ac(a2-3)Gal(b1-3)GlcNAc(b1-2)Man(a1-6)]Man(b1-4)GlcNAc(b1-4)GlcNAc
# Method in brief: as §1
# [28] = target: Neu5Ac(a2-3)Gal(b1-3)GlcNAc(b1-3)Gal(b1-3)GlcNAc
# Method in brief: as §1
# [29] = target: Neu5Ac(a2-3)Gal(b1-3)GlcNAc(b1-3)Gal(b1-4)GlcNAc
# Method in brief: as §1
# [30] = target: Neu5Ac(a2-3)Gal(b1-3)[Neu5Ac(a2-3)Gal(b1-4)]GlcNAc
# Method in brief: as §1
# [31] = target: Neu5Ac(a2-3)Gal(b1-4)GlcNAc(b1-2)Man(a1-3)[GlcNAc(b1-2)Man(b1-4)GlcNAc(b1-2)Man(a1-6)]Man(b1-4)GlcNAc(b1-4)GlcNAc
# Method in brief: as §1
# [32] = target: Neu5Ac(a2-3)Gal(b1-4)GlcNAc(b1-2)Man(a1-3)[Neu5Ac(a2-6)Gal(b1-4)GlcNAc(b1-2)Man(a1-6)]Man(b1-4)GlcNAc(b1-4)GlcNAc
# Method in brief: as §1
# [33] = target: Neu5Ac(a2-3)Gal(b1-4)[Fuc(a1-3)]GlcNAc(b1-3)Gal(b1-4)[Fuc(a1-3)]GlcNAc(b1-3)Gal(b1-4)[Fuc(a1-3)]GlcNAc
# Method in brief: as §1
# Neu5Ac(a2-6)Gal(b1-4)Glc = target: Neu5Ac(a2-6)Gal(b1-4)Glc
# Method in brief: as §1
# [34] = target: Neu5Ac(a2-6)Gal(b1-4)GlcNAc(b1-3)Gal(b1-4)GlcNAc(b1-3)Gal(b1-4)GlcNAc
# Method in brief: as §1
# [35] = target: Neu5Ac(a2-6)Gal(b1-4)GlcNAc(b1-3)GalNAc
# Method in brief: as §1
# [36] = target: Neu5Ac(a2-6)GalNAc(b1-4)GlcNAc
# Method in brief: as §1
# Fuc(a1-2)[Gal(a1-3)]Gal = target: Fuc(a1-2)[Gal(a1-3)]Gal
# Method in brief: as §1
# Gal(a1-3)Gal(b1-4)GlcNAc = target: Gal(a1-3)Gal(b1-4)GlcNAc
# Method in brief: as §1
# [37] = target: Gal(a1-3)[Gal(a1-4)]Gal(b1-4)GlcNAc
# Method in brief: as §1
# [38] = target: Gal(b1-4)GlcNAc(b1-6)GalNAc
# Method in brief: as §1
# Gal3S(b1-4)Glc = target: Gal3S(b1-4)Glc
# Method in brief: as §1
# Gal4S(b1-4)GlcNAc = target: Gal4S(b1-4)GlcNAc
# Method in brief: as §1
# Gal6S(b1-4)Glc = target: Gal6S(b1-4)Glc
# Method in brief: as §1
# [39] = target: GlcNAc(b1-3)[GlcNAc(b1-6)]GlcNAc(b1-4)GlcNAc
# Method in brief: as §1
# [40] = target: Man(a1-2)Man(a1-2)Man(a1-6)[Man(a1-3)]Man
# Method in brief: as §1
# [41] = target: Neu5Ac(a2-3)Gal(b1-4)GlcNAc(b1-3)Gal(b1-4)GlcNAc(b1-3)Gal(b1-4)GlcNAc
# Method in brief: as §1
# [42] = target: Neu5Ac(a2-3)Gal(b1-4)[Fuc(a1-3)]GlcNAc
# Method in brief: as §1
binder,measurement,setting,value
B1,glycan array binding signal (z-score),[1],-0.232
same,glycan array binding signal (z-score),[2],-0.176
same,glycan array binding signal (z-score),[3],-0.295
same,glycan array binding signal (z-score),[4],-0.249
same,glycan array binding signal (z-score),[5],-0.316
B2,glycan array binding signal (z-score),Fuc(a1-2)Gal(b1-4)GlcNAc,-0.329
same,glycan array binding signal (z-score),[6],0.144
same,glycan array binding signal (z-score),[7],-0.37
same,glycan array binding signal (z-score),Fuc(a1-2)Gal6S(b1-4)Glc,-0.325
same,glycan array binding signal (z-score),[8],-0.106
same,glycan array binding signal (z-score),[9],-0.111
same,glycan array binding signal (z-score),[10],0.062
same,glycan array binding signal (z-score),[11],-0.289
same,glycan array binding signal (z-score),[12],5.4
same,glycan array binding signal (z-score),[13],4.69
same,glycan array binding signal (z-score),[14],0.054
same,glycan array binding signal (z-score),[15],3.26
same,glycan array binding signal (z-score),Gal(b1-3)Gal,-0.357
same,glycan array binding signal (z-score),Gal(b1-3)Gal(b1-4)GlcNAc,-0.566
same,glycan array binding signal (z-score),[16],-0.127
same,glycan array binding signal (z-score),[17],6.4
same,glycan array binding signal (z-score),[18],-0.484
same,glycan array binding signal (z-score),[19],0.969
same,glycan array binding signal (z-score),[20],-0.146
same,glycan array binding signal (z-score),[21],-0.295
same,glycan array binding signal (z-score),[22],-0.194
same,glycan array binding signal (z-score),[23],-0.245
same,glycan array binding signal (z-score),[24],-0.38
same,glycan array binding signal (z-score),[25],0.813
same,glycan array binding signal (z-score),[26],5
same,glycan array binding signal (z-score),[27],-0.71
same,glycan array binding signal (z-score),[28],-0.197
same,glycan array binding signal (z-score),[29],-0.575
same,glycan array binding signal (z-score),[30],-0.483
same,glycan array binding signal (z-score),[31],3.33
same,glycan array binding signal (z-score),[32],2.53
same,glycan array binding signal (z-score),[33],-0.324
same,glycan array binding signal (z-score),Neu5Ac(a2-6)Gal(b1-4)Glc,-0.181
same,glycan array binding signal (z-score),[34],-0.394
same,glycan array binding signal (z-score),[35],0.372
same,glycan array binding signal (z-score),[36],-0.184
B3,glycan array binding signal (z-score),Fuc(a1-2)Gal(b1-4)GlcNAc,-0.094
same,glycan array binding signal (z-score),[6],0.048
same,glycan array binding signal (z-score),Fuc(a1-2)[Gal(a1-3)]Gal,-0.098
same,glycan array binding signal (z-score),Gal(a1-3)Gal(b1-4)GlcNAc,-0.089
same,glycan array binding signal (z-score),[37],0.002
same,glycan array binding signal (z-score),[38],-0.096
same,glycan array binding signal (z-score),Gal3S(b1-4)Glc,-0.096
same,glycan array binding signal (z-score),Gal4S(b1-4)GlcNAc,0.116
same,glycan array binding signal (z-score),Gal6S(b1-4)Glc,-0.072
same,glycan array binding signal (z-score),[39],-0.081
same,glycan array binding signal (z-score),[40],-0.092
same,glycan array binding signal (z-score),[41],0.002
same,glycan array binding signal (z-score),[42],-0.054
